A number with no mark means an inactive call. How the calls were made is not given here.
tested on: HIV-1 nucleocapsid protein NCp7 (binding to TG oligonucleotide); assay: HIV Nucleocapsid (AID 346); conditions: HIV-1 NC / fluorescein-TGTGTGTG probe, fluorescence polarization;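 further: potency is for inhibitors that block NC binding and lower polarization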
Summary of the method: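 Fluorescence polarization readout: labelled TG4xF oligo (10 nM) with 100 nM nucleocapsid protein, high-salt (250mM NaCl) Hepes pH 7.5 buffer containing zinc and fresh reducing agents. Compounds added by pin tool; incubation 1 hr, room temperature.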
Potency means the concentration at half of the fitted maximal effect.

SMILES | Potency [µM]
Cn1c(=O)c(-c2cc(F)cc(F)c2)nc2cnc(Oc3ccccc3)nc21 | > 20
COCCNc1ccnc(-c2c(C)noc2C)n1 | > 20
COc1ccccc1CNc1cc(-c2ccccc2C(F)(F)F)ncn1 | > 20
CC(=O)NCCNc1cc(-c2ccccc2C(F)(F)F)ncn1 | > 20
COc1ccccc1-c1cc(-n2ccnc2)ncn1 | > 20
COc1ncc2nc(-c3cccs3)c(=O)n(-c3ccccc3)c2n1 | > 4
Cn1c(=O)c(CCc2ccccc2)nc2cnc(Nc3ccccc3)nc21 | > 20
COc1ccc(Oc2ncc3nc(-c4ccc(F)cc4)c(=O)n(C[C@H]4CCCO4)c3n2)cc1 | > 20
Cn1cc(-c2nc3cnc(N4CCNCC4)nc3n(C3CC3)c2=O)c2ccccc21 | > 20
N#CCCn1c(=O)c(CCc2ccccc2)nc2cnc(Nc3ccccc3)nc21 | > 4
COc1ccc(Oc2ncc3nc(-c4ccc(F)cc4)c(=O)n(CCC#N)c3n2)cc1 | > 20
COc1ccccc1CNc1ccnc(-c2ccccc2Cl)n1 | > 20
COc1ccccc1-c1nc(NCc2cccs2)c2ccccc2n1 | > 20
O=C(c1ccco1)N1CCC2(CCCN(Cc3ccccc3)C2)CC1 | > 20
CC(=O)N1CCC2(CCCN(Cc3nccs3)C2)CC1 | > 20
Cn1cccc1C(=O)N1CCC2(CCCN(Cc3ccncc3)C2)CC1 | > 20
Cn1cccc1C(=O)N1CCC2(CCN(Cc3ccncc3)CC2)CC1 | > 20
CN(Cc1ccco1)c1nc(-c2cccnc2)nc2ccccc12 | > 20
O=C(c1cnccn1)N1CCC[C@@]2(CCN(c3ccncc3)C2)C1 | > 20
Cc1noc(C)c1C(=O)N1CCC2(CCN(Cc3ccncc3)CC2)CC1 | > 20

SMILES | Potency [µM]
O=C(c1ccco1)N1CCC2(CC1)CCN(c1ccncc1)CC2 | > 20
Cc1cccc(CNc2ncnc3ccc(-c4c(C)noc4C)cc23)c1 | > 20
COCCn1c(=O)cnc2cnc(N(C)C)nc21 | > 20
CC(=O)N1CCC2(CC1)CCN(C(=O)Nc1cccc(F)c1)CC2 | > 20
COCC(=O)N1CCC[C@@]2(CCN(c3ncccn3)C2)C1 | > 20
Cc1noc(C)c1C(=O)N1CCC2(CC1)CN(C(=O)Nc1cccc(F)c1)C2 | > 20
O=C(Nc1cccc(F)c1)N1CC2(CCN(C(=O)c3cnccn3)CC2)C1 | > 20
COc1ccc2[nH]cc(CCNc3cc(-c4cccnc4)ncn3)c2c1 | > 20
Cc1noc(C)c1-c1nc(Nc2ccccc2)c2ccccc2n1 | > 20
c1ccc(Nc2ncnc3ccc(-c4ccoc4)cc23)cc1 | > 20
COc1ccccc1CCn1c(=O)c(-c2cn(C)c3ccccc23)nc2cncnc21 | > 4
O=C(c1csnn1)N1CCC2(CCCN(Cc3cc(C(F)(F)F)cc(C(F)(F)F)c3)C2)CC1 | > 20
COCCn1c(=O)c(-c2cc(F)cc(F)c2)nc2cnc(Oc3cccc(Cl)c3)nc21 | > 20
Cc1ccccc1-c1cc(Nc2ccccc2)ncn1 | > 20
CC(=O)NCCNc1nc(-c2ccc(N(C)C)cc2)nc2ccccc12 | > 20
COc1ccccc1CNc1ncnc2ccc(-c3ccc4c(c3)OCO4)cc12 | > 20
COCCn1c(=O)c(-c2ccc(Cl)cc2)nc2cnc(Nc3ccccc3)nc21 | > 20
O=C(Oc1ccccc1)N1CCC2(CC1)CN(c1ccncc1)C2 | > 20
Cn1c(=O)c(-c2ccc(Cl)cc2)nc2cnc(OCc3ccccc3)nc21 | > 20
O=C(c1cnccn1)N1CCC2(CCN(Cc3cc(C(F)(F)F)cc(C(F)(F)F)c3)CC2)CC1 | > 20
